# Measured values published in the supplement of paper PMC8728848.
# Many of the other results were omitted from the sample, so the strongest signals are more common in it than they were.
# B1: PEB1 (Campylobacter jejuni), Q0P9X8 (protein)
# chain: MVFRKSLLKLAVFALGACVAFSNANAAEGKLESIKSKGQLIVGVKNDVPHYALLDQATGEIKGFEVDVAKLLAKSILGDDKKIKLVAVNAKTRGPLLDNGSVDAVIATFTITPERKRIYNFSEPYYQDAIGLLVLKEKKYKSLADMKGANIGVAQAATTKKAIGEAAKKIGIDVKFSEFPDYPSIKAALDAKRVDAFSVDKSILLGYVDDKSEILPDSFEPQSYGIVTKKDDPAFAKYVDDFVKEHKNEIDALAKKWGL
# What was measured:
# Assay in all cases: glycan array binding signal (z-score within array); higher = stronger binding
# Settings in all cases: glycan notation: IUPAC condensed, linker removed
# Fuc(a1-2)Gal(b1-4)Glc = molecular target: Fuc(a1-2)Gal(b1-4)Glc
# Outline: (§1)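 Arrays were curated from the Consortium for Functional Glycomics database, 3228 in total, and kept only where the protein sequence was available. Binding is expressed as a within-array Z-score. This score was averaged across arrays of the same protein sequence at different concentrations or buffers and across linkers, and negative values can be read as non-binding.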
# [1] = molecular target: Fuc(a1-2)Gal(b1-4)GlcNAc6S
# Outline: as §1
# [2] = molecular target: Fuc(a1-2)Gal6S(b1-4)GlcNAc
# Outline: as §1
# [3] = molecular target: Fuc(a1-2)[GalNAc(a1-3)]Gal(b1-4)GlcNAc(b1-2)Man(a1-3)[Fuc(a1-2)[GalNAc(a1-3)]Gal(b1-4)GlcNAc(b1-2)Man(a1-6)]Man(b1-4)GlcNAc(b1-4)GlcNAc
# Outline: as §1
# [4] = molecular target: Fuc(a1-3)[Gal(b1-4)]GlcNAc(b1-2)Man(a1-3)[Fuc(a1-3)[Gal(b1-4)]GlcNAc(b1-2)Man(a1-6)]Man(b1-4)GlcNAc(b1-4)GlcNAc
# Outline: as §1
# [5] = molecular target: Fuc(a1-3)[Gal(b1-4)]GlcNAc(b1-4)Gal(b1-4)[Fuc(a1-3)]GlcNAc
# Outline: as §1
# [6] = molecular target: Gal(a1-3)Gal(b1-3)[Fuc(a1-4)]GlcNAc(b1-2)Man(a1-3)[Gal(a1-3)Gal(b1-3)[Fuc(a1-4)]GlcNAc(b1-2)Man(a1-6)]Man(b1-4)GlcNAc(b1-4)GlcNAc
# Outline: as §1
# [7] = molecular target: Gal(a1-4)Gal(b1-4)GlcNAc(b1-2)Man(a1-3)[Gal(a1-4)Gal(b1-4)GlcNAc(b1-2)Man(a1-6)]Man(b1-4)GlcNAc(b1-4)GlcNAc
# Outline: as §1
# Gal(b1-2)Gal = molecular target: Gal(b1-2)Gal
# Outline: as §1
# [8] = molecular target: Gal(b1-3)[Fuc(a1-4)]GlcNAc(b1-2)Man(a1-3)[Gal(b1-3)[Fuc(a1-4)]GlcNAc(b1-2)Man(a1-6)]Man(b1-4)GlcNAc(b1-4)GlcNAc
# Outline: as §1
# [9] = molecular target: Gal(b1-3)[Neu5Ac(a2-6)]GalNAc
# Outline: as §1
# [10] = molecular target: Gal(b1-4)GlcNAc(b1-2)Man(a1-3)[Gal(b1-4)GlcNAc(b1-2)Man(a1-6)]Man(b1-4)GlcNAc(b1-4)[Fuc(a1-6)]GlcNAc
# Outline: as §1
# [11] = molecular target: Gal(b1-4)GlcNAc(b1-3)Gal(b1-3)GlcNAc
# Outline: as §1
# [12] = molecular target: Gal(b1-4)GlcNAc(b1-3)Gal(b1-4)Glc
# Outline: as §1
# [13] = molecular target: Gal(b1-4)GlcNAc(b1-6)Gal(b1-4)GlcNAc
# Outline: as §1
# Gal3S(b1-4)Glc = molecular target: Gal3S(b1-4)Glc
# Outline: as §1
# [14] = molecular target: Gal3S(b1-4)[Fuc(a1-3)]Glc6S
# Outline: as §1
# [15] = molecular target: GalNAc(b1-4)GlcNAc(b1-2)Man(a1-3)[GalNAc(b1-4)GlcNAc(b1-2)Man(a1-6)]Man(b1-4)GlcNAc(b1-4)GlcNAc
# Outline: as §1
# [16] = molecular target: GlcNAc(a1-4)Gal(b1-4)GlcNAc
# Outline: as §1
# [17] = molecular target: Kdn(a2-3)Gal(b1-4)[Fuc(a1-3)]GlcNAc
# Outline: as §1
# [18] = molecular target: Man(a1-2)Man(a1-6)[Man(a1-3)]Man(a1-6)[Man(a1-2)Man(a1-2)Man(a1-3)]Man
# Outline: as §1
# [19] = molecular target: Neu5Ac(a2-3)Gal(b1-3)GlcNAc(b1-3)Gal(b1-4)GlcNAc
# Outline: as §1
# [20] = molecular target: Neu5Ac(a2-3)Gal(b1-3)[Fuc(a1-4)]GlcNAc(b1-3)Gal(b1-4)[Fuc(a1-3)]GlcNAc
# Outline: as §1
# [21] = molecular target: Neu5Ac(a2-3)Gal(b1-4)GlcNAc(b1-3)Gal(b1-4)[Fuc(a1-3)]GlcNAc
# Outline: as §1
# [22] = molecular target: Neu5Ac(a2-3)Gal(b1-4)[Fuc(a1-3)]GlcNAc(b1-3)Gal(b1-4)GlcNAc
# Outline: as §1
# [23] = molecular target: Neu5Ac(a2-3)Gal(b1-4)[Fuc(a1-3)]GlcNAc(b1-3)GalNAc
# Outline: as §1
# [24] = molecular target: Neu5Ac(a2-3)Gal(b1-4)[Fuc(a1-3)]GlcNAc(b1-6)[Neu5Ac(a2-3)Gal(b1-3)]GalNAc
# Outline: as §1
# [25] = molecular target: Neu5Ac(a2-3)GalNAc(b1-4)GlcNAc
# Outline: as §1
# [26] = molecular target: Neu5Ac(a2-3)[GalNAc(b1-4)]Gal(b1-4)GlcNAc(b1-3)GalNAc
# Outline: as §1
# [27] = molecular target: Neu5Ac(a2-3)[Neu5Ac(a2-6)]GalNAc
# Outline: as §1
binder,measurement,setting,value
B1,glycan array binding signal (z-score),Fuc(a1-2)Gal(b1-4)Glc,-0.354
same,glycan array binding signal (z-score),[1],-0.084
same,glycan array binding signal (z-score),[2],0.768
same,glycan array binding signal (z-score),[3],1.37
same,glycan array binding signal (z-score),[4],-0.842
same,glycan array binding signal (z-score),[5],0.229
same,glycan array binding signal (z-score),[6],3.87
same,glycan array binding signal (z-score),[7],3.37
same,glycan array binding signal (z-score),Gal(b1-2)Gal,0.469
same,glycan array binding signal (z-score),[8],4.54
same,glycan array binding signal (z-score),[9],-0.718
same,glycan array binding signal (z-score),[10],0.818
same,glycan array binding signal (z-score),[11],0.014
same,glycan array binding signal (z-score),[12],-0.613
same,glycan array binding signal (z-score),[13],-1.39
same,glycan array binding signal (z-score),Gal3S(b1-4)Glc,-1.26
same,glycan array binding signal (z-score),[14],0.849
same,glycan array binding signal (z-score),[15],4.17
same,glycan array binding signal (z-score),[16],0.303
same,glycan array binding signal (z-score),[17],-0.113
same,glycan array binding signal (z-score),[18],-0.547
same,glycan array binding signal (z-score),[19],-0.813
same,glycan array binding signal (z-score),[20],0.311
same,glycan array binding signal (z-score),[21],-0.941
same,glycan array binding signal (z-score),[22],3.14
same,glycan array binding signal (z-score),[23],8.24
same,glycan array binding signal (z-score),[24],3.1
same,glycan array binding signal (z-score),[25],-0.108
same,glycan array binding signal (z-score),[26],-0.77
same,glycan array binding signal (z-score),[27],-0.361
